# From the supplement of paper PMC6555819
# Legend:
# Experiment in all cases: PBM binding z-score (relative to random genomic background probes); higher = stronger binding; sequences stand for … in GC…GCGATTGACAGCGTAGAATGAAGG
# [1] = system: RARb homodimer (NR concentration 270 nM)
# Outline: (§1)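 On custom Agilent 4×180K arrays, double-stranded probes with 34-nt variable regions carried direct-repeat seeds, single-nucleotide variants, half-site ablations or random human genomic background. Ligand-free nuclear receptor dimers were applied for 1 h, and binding was read with antibodies against each partner (one per run). Binding z-scores come from regression-normalized fluorescence, with the random background probes as reference.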
# [2] = system: RARg:RXRa (NR concentration 270 nM, RXRa partner concentration 90 nM)
# Outline: as §1
# [3] = system: RARg homodimer (NR concentration 270 nM)
# Outline: as §1
# [4] = system: RXRa DBDmut IVT, anti-RXR (DBD mutation: RXRa K156A/R161A, NR concentration 90 nM)
# Outline: as §1
# [5] = system: RXRa homodimer (NR concentration 180 nM)
# Outline: as §1
# [6] = system: THRa:RXRa (NR concentration 90 nM, RXRa partner concentration 90 nM)
# Outline: as §1
# [7] = system: THRa homodimer (NR concentration 90 nM)
# Outline: as §1
# [8] = system: VDR:RXRa (NR concentration 270 nM, RXRa partner concentration 90 nM)
# Outline: as §1
# [9] = system: VDR homodimer (NR concentration 270 nM)
# Outline: as §1
Sequence,PBM binding z-score [1],PBM binding z-score [2],PBM binding z-score [3],PBM binding z-score [4],PBM binding z-score [5],PBM binding z-score [6],PBM binding z-score [7],PBM binding z-score [8],PBM binding z-score [9]
ATCTCTAGGTAACAAGTTCAGTTAAAGAGAGGAC,1.9,1.37,1.45,0.748,0.837,1.73,1.16,2.23,2.34
TCGAGTAGGTTAGTCGGGGCATTCCGCCAACATA,0.291,-0.0295,-0.243,0.165,0.00868,1.05,-0.473,2.1,-0.0294
TCATGTAGGTAAACAGGTGAAAGTCCGTAAGTTA,0.722,0.133,0.0838,0.975,0.516,0.578,0.226,0.613,-0.0362
GCTAGCAGGTCATTTGGGTCACTCAATGACGGGC,3.52,4.5,4.38,2.82,4.23,3.74,1.48,5.92,3.25
CATATAGGGTCAGCTAGGCCAGAGTAGGGACGGC,3.33,4.41,4.49,1.48,4.2,3.37,1.12,3.7,1.02
GCTCGGAGGCCAAGGTCAGAGCTTTGTCCGTAGA,3.1,2.72,3.69,0.649,1.93,2.64,1.27,1.16,0.281
AGAACGAGGGCAATGAGTTGCTAGCACGGGTGGC,0.949,0.847,1.24,1.67,0.545,0.677,-0.316,3.91,1.49
TGAATGAGGTTATCAGATCAGGGAACGTTGCAAA,0.317,1.62,1.06,0.731,1.99,2.02,0.233,1.04,0.273
CCAGCCAGGTGAGAAGGTAACTCAGCCTCGATTA,0.235,0.0253,0.00676,-0.801,0.0434,0.621,0.306,-0.314,-0.441
CAAACTAGGTCACCGGAAGGTTAAAGTCCGCATG,4.56,6.51,5.79,2.08,4.2,3.84,2.36,4.29,1.28
GCTAGTTGGGCAGTAAAAGGTCACACACCGGTCG,5.15,5.03,4.7,0.364,5.38,3.49,1.62,3.62,1.66
GCGACTGGCGCATCAGCAGGTTACCATAACTTAA,-0.252,-0.477,-0.547,-0.402,-0.293,-0.328,-0.551,-0.625,-0.6
TCATATAGGTAAATGCTAGGTGAAAGTTCGATCT,1.2,0.926,0.552,1.97,1.35,1.75,0.835,1.22,0.742
ATACCAAGGTGATCGTGAGGACGTTGATACTAAC,0.51,0.635,0.393,-0.27,0.264,2.96,1.97,0.664,0.714
CCGAATGGGGCAAGGTTACCATAACGCACAGCCA,1.24,1.05,1.37,0.000118,1.39,1.26,0.404,0.34,0.214
GCTAGCAGGCCATTTGGGGCACTCAATGACGGGC,-0.0146,-0.154,0.3,-0.299,-0.112,0.771,-0.695,-0.555,-0.274
